HP1b chromo inh = HTS for Inhibitors of HP1-beta Chromodomain Interactions with Methylated Histone Tails; Chromobox protein homolog 1 (Homo sapiens), P83916; AlphaScreen HP1-beta / biotin-H3K9me3 peptide binding; Potency, µM (titrated, usually from 114 µM), for the others: top-dose activity change, negative = inhibition, most hits filed as inhibitors; 390,000 compounds, 0.56% hits; AID 540317, 2011; also: potency is read from the fitted curve at half-maximal effect; nearly all actives have a fitted effect of over 70% in size
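HP1-beta protein (50 nM final) preincubated 30 min at room temperature with biotinylated H3(1-18)K9me3 peptide (50 nM) in PBS pH 7.4, 0.01% Tween-20, then compound added for 30 min. AlphaScreen streptavidin donor/nickel chelate acceptor beads (10 ug/mL final), 30 min dark, luminescence read.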
JMJD2A Tudor = qHTS Assay for Inhibitors of JMJD2A-Tudor Domain; 390,000 compounds, 4.4% hits; AlphaScreen JMJD2A-Tudor / H3K4me3 peptide binding; Potency, µM (highest dose often 114 µM), for the others: at the highest dose activity change, negative = inhibition, actives largely listed as inhibitors; also: potency is read from the fitted curve at half-maximal effect; % is scaled to controls: 0 for no effect and ±100 for the full control effect; nearly all actives have a fitted effect of over 50% in size
PLK1 PBD inh = qHTS for Inhibitors of PLK1-PDB (polo-like kinase 1 - polo-box domain): Primary Screen; Serine/threonine-protein kinase PLK1 (Homo sapiens), P53350; Plk1 PBD binding of FITC phosphopeptide, fluorescence polarization; 360,000 compounds, 2.8% hits; Potency, µM, inactives show max response, negative = inhibition, actives largely listed as inhibitors; AID 720504, 2013; also: potency is read from the fitted curve at half-maximal effect; series mostly up to about 57 µM; % is scaled to controls: 0 for no effect and ±100 for the full control effect; nearly all actives have a fitted effect of over 65% in size
BAZ2B block = qHTS Assay for Inhibitors of BAZ2B; AlphaScreen BAZ2B-H3K14Ac peptide displacement; Potency, µM (doses to about 114 µM), for the others: at the highest dose activity change, negative = inhibition, hits mostly inhibitors; 360,000 compounds, 4.4% hits; AID 504333, 2011; also: potency is read from the fitted curve at half-maximal effect; % is scaled to controls: 0 for no effect and ±100 for the full control effect; nearly all actives have a fitted effect of over 60% in size
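AlphaScreen luminescence quantifies BAZ2B engagement of H3K14Ac peptide; the protein and biotinylated peptide are both at 50 nM final, buffer PBS pH 7.4 with 0.01% Tween-20, all steps at room temperature.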
G9a block = qHTS Assay for Inhibitors of Histone Lysine Methyltransferase G9a. Histone-lysine N-methyltransferase EHMT2 (Homo sapiens), Q96KQ7. AID 504332, 2011. Potency, µM (titrated, usually from 102 µM), for inactives: top-dose activity, negative = inhibition, most hits filed as inhibitors. G9a H3K9 monomethylation, AlphaScreen, 2 h. 350,000 compounds, 8.8% hits; also: potency is read from the fitted curve at half-maximal effect; % is scaled to controls: 0 for no effect and ±100 for the full control effect; nearly all actives have a fitted effect of over 75% in size
Target sequence (Q96KQ7 913-1193 limits assumed): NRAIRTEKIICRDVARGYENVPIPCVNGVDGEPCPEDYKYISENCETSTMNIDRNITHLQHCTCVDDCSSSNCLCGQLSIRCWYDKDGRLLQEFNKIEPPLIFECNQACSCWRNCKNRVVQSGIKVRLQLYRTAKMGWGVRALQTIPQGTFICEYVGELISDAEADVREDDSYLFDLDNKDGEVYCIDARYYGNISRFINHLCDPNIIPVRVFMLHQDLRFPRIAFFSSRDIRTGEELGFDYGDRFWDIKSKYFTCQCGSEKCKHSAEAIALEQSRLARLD
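Readings reflect AlphaScreen signal from monomethyl-H3K9 antibody detection. HMT at 20 nM; substrate b-H3K9 500 nM; cofactor SAM 20 uM; 2 h RT reaction; compounds tested as titrations in qHTS with 15 min preincubation.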
PI5P4K alpha inh = qHTS for Inhibitors of phosphatidylinositol 5-phosphate 4-kinase (PI5P4K); Phosphatidylinositol 5-phosphate 4-kinase type-2 alpha (Homo sapiens), P48426; PI5P4Kalpha enzyme, ADP-Glo luminescence, 60 min; hits give low values; max response, %; 330,000 compounds, 1.2% hits; active = max response of -50% or lower; inconclusive = between -30% and -50%; inactive = -30% or higher; also: value at the top dose of about 77 µM; % is scaled to controls: 0 for no effect and ±100 for the full control effect
Target sequence (P48426 whole entry, looked up): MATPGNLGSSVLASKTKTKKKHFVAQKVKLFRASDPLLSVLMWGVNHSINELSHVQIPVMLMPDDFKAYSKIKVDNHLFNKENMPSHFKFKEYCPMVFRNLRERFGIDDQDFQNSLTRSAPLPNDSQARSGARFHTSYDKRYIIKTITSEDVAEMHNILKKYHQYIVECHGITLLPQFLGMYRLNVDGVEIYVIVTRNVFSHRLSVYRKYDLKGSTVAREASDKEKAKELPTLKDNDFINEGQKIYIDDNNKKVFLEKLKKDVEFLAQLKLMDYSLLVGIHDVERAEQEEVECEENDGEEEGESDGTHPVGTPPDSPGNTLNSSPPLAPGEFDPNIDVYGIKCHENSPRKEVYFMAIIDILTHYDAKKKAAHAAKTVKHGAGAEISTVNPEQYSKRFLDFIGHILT
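Luminescence from ADP-Glo served as readout of PI5P4Kalpha activity in a qHTS format. Reaction: enzyme, substrate, compound, ATP at 5 microM final, 60 min at RT.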
The depositor's hits bear a star; ? = inconclusive; . = no result given; ! = repeats disagree; [ ] = remark or other dose. The list is not random: actives were taken first. Their share in the collection is about 12%. Unless noted, calls follow the shape of the dose curve; as a rule, active = well fitted curve in the direction sought with a large enough effect; inconclusive = small, poorly fitted or top-dose-only effect, or another doubt; inactive = no such curve, though single readings can be large; an effect the other way counts as inactive or inconclusive.

SMILES	HP1b chromo inh	JMJD2A Tudor	PLK1 PBD inh	BAZ2B block	G9a block	PI5P4K alpha inh
CCOC(=O)c1ccc(NS(=O)(=O)c2cn(C)cn2)cc1	-7.5%	-31.5%	6.7%	-3.9%[57.1 µM]	8.0%	-9.1
O=C1CC(NCc2ccc(F)cc2)C(=O)N1c1ccccc1 (configuration not stated)	41.4%	-10.6%	-9.4%	-15.2%	-47.6%	0.1
CCSc1nc(C)c(C(C)=O)cc1C#N	52.7%	6.8%	1.5%	?	17.8%	9.6
COC(=O)[C@]12CCCCC=C1N(Cc1ccco1)C(=O)[C@H](CC(=O)NCc1cccc3ccccc13)C2	.	.	-7.0%	.	.	-8.1
O=C(c1c(F)c(F)c(F)c(F)c1F)N1CCN(c2cccc(C(F)(F)F)c2)CC1	?	14.1µM*	5.97µM*	0.0%	?	-9.8
N#CC(C#N)=C1c2cc(S(=O)(=O)NCCO)ccc2-c2ccc(S(=O)(=O)NCCO)cc21	65.9%	-8.8%	-28.6%	-17.3%	.	-1.3
CC(=O)N1c2ccccc2C(=O)C1N1CCN(c2cc(Cl)ccc2C)CC1 (configuration not stated)	54.7%	-28.6%	.	?	7.94µM*	.
COc1ccc([C@H]2C[C@@H](n3cc(-c4ccc(F)cc4)nn3)[C@H](O)CN2C(=O)C2CCCCC2)cc1	.	.	-0.4%	.	.	-4.0
CCc1ccc(NC(=O)c2ccc(F)c(S(=O)(=O)NCc3ccc(Cl)c(Cl)c3)c2)cc1	31.8%	-19.6%	.	-0.5%	3.7%[59 µM]	.
O=C(/C=C/c1ccco1)N1CCN(S(=O)(=O)c2ccc(F)c(F)c2F)CC1	27.7%	-7.7%	-6.7%	-22.6%	?	0.7
COc1ccc(N2CCN(C(=O)CCC(=O)N3CC(C)Oc4ccc(C)cc43)CC2)cc1 (configuration not stated)	-19.3%	?	-7.9%	39.8µM*	44.7µM*	-4.1
COc1ccc(-c2nc3cc(C(C)C)ccc3o2)cc1NC(=O)COc1ccc(C)cc1C	17.9%	-16.5%	.	-2.5%	19.8%[59 µM]	.
CCn1c(=O)[nH]c2cc(Cl)c(Cl)cc21	27.1%	-7.9%	-3.2%	11.1%	-15.8%[59 µM]	3.6
COc1cc2c(cc1OC)C(COc1cccc(C(F)(F)F)c1)N(C(=O)c1ccc(S(=O)(=O)N3CCCC3)cc1)CC2 (configuration not stated)	17.4%	-24.5%	.	-3.0%	3.1%[59 µM]	.
Cc1cc(C(=O)N2CCN(C/C=C/c3ccccc3)CC2)no1	22.7%	-1.3%	-4.8%	-4.0%	50.1µM*	.
Fc1ccccc1CSc1nc2ncccc2[nH]1	-22.4%	-8.6%	18.9µM*	11.8%	?	-11.6
COc1ccc(NS(=O)(=O)c2cc([N+](=O)[O-])ccc2NN=Cc2ccccc2OCC(=O)O)cc1	23.0%	?	?	.	.	-17.1
Cc1[nH]cnc1CSCc1ccc(Cl)cc1	32.1%	-19.6%	-4.4%	?	25.1µM*	9.6
N#Cc1nc(-c2ccc(COc3ccc(Cl)cc3)o2)oc1N1CCC(C(N)=O)CC1	11.9%	-21.9%	.	?	8.91µM*	.
O=C(Nc1cc(-c2nc3ccccc3o2)ccc1Cl)c1sc2c([N+](=O)[O-])cccc2c1Cl	37.9%	-28.4%	.	-29.0%	21.1%[59 µM]	.
CCOC(=O)/C(=N\Nc1ccccc1Cl)N(C)C1CCCCC1	13.0%	-30.1%	?	-30.2%	10µM*	0.8
CN(C)c1nc(NCc2ccccc2)nc(N/N=C/c2ccc3c(c2)OCO3)n1	2.8%	-33.8%	-1.0%	?	50.1µM*	-1.3
CCCCOC(=O)C1CN(c2ccccc2)N=C1C(C)=O (configuration not stated)	113.5%	43.5%	26.7µM*	84.1%	.	-3.4
COc1cc(/C=C/C(=O)O)cc(S(=O)(=O)N(C)CCO)c1OC	23.9%	-2.8%	2.6%	-27.7%	12.2%[2.33 µM]	-7.9
O=C(CSc1ccc2ccccc2c1)Nc1ncccn1	32.2%	-6.8%	2.5%	-1.7%	44.7µM*	-0.9
SMILES	HP1b chromo inh	JMJD2A Tudor	PLK1 PBD inh	BAZ2B block	G9a block	PI5P4K alpha inh
Cc1cc(C(=O)NC(C)CCC(C)C)c2ccccc2n1 (configuration not stated)	37.6%	-13.7%	0.9%	10.7%	44.7µM*	3.4
O=C(Cc1ccc(F)cc1)Nc1cccc(-c2cn3c(n2)SCC3)c1	-18.0%	-21.2%	-14.2%	?	10µM*	-4.0
COc1ccc(CCC(=O)NC2CC(=O)N(c3ccc(C)c(C)c3)C2)cc1 (configuration not stated)	38.4%	-1.9%	.	-0.7%	-6.9%[59 µM]	.
Oc1ccc2ccccc2c1C=NC12CN3CCN(CN(C3)C1)C2	?	79.4µM*	5.32µM*	?	?	-25.5
CCOc1ccccc1OCCC(=O)OCC(=O)Nc1c(C)nn(-c2ccccc2)c1C	28.6%	-11.7%	-9.0%	7.2%	56.2µM*	1.6
COc1cccc(-n2nnnc2SCC(=O)Nc2cccc(NC(C)=O)c2)c1	13.9%	-9.5%	0.5%	-3.7%	-28.6%[59 µM]	.
CCOCC(=O)N1CCN(c2cccc(Cl)c2)CC1	48.2%	-3.0%[11.4 µM]	-10.9%	-3.4%	?	-4.2
Oc1ccc2ccccc2c1C=Nc1ccc(N2CCOCC2)cc1	?	50.1µM*	-7.8%	39.8µM*	?	2.4
O=C(CN1C(=O)NC(Cc2ccccc2)C1=O)Nc1ccccc1OC(F)F (configuration not stated)	9.0%	-5.5%	-7.6%	6.3%	?	-8.9
CSc1ccc(/C=N/NC(=O)CN2CCN(Cc3ccc(C)cc3)CC2)cc1	27.2%	-6.4%	-7.2%	9.2%	9.6%	5.5
O=S(=O)(Nc1cc(O)cc2cccnc12)c1ccc(Cl)s1	.	79.4µM*	.	.	.	.
CCCN(C(=O)COC(=O)c1cc(CC)c(C)s1)c1c(N)n(Cc2ccccc2)c(=O)[nH]c1=O	-3.3%	-32.4%	-8.8%	?	50.1µM*	?
O=C(NS(=O)(=O)c1ccccc1)c1ccccc1O	18.8%	22.6%[11.4 µM]	23.8µM*	-0.9%	6.8%[12.7 µM]	-17.0
CCOC(=O)c1c(-c2ccccc2)csc1NC(=O)c1cc(-c2ccc(F)cc2)on1	-14.9%	0.7%	.	-10.1%	3.98µM*	.
Cn1nc(-c2ccccc2)c(C(=O)Nc2ccc(Cl)cc2)c1Cl	16.7%	-9.2%	-6.0%	-28.7%	12.0%	0.8
CC(=O)Nc1c(O)nc(SCC(=O)Nc2nnc(CC(C)C)s2)[nH]c1=O	23.5%	-12.5%	-11.7%	9.0%	?	-0.8
Cc1ccnc(NC(=O)CS(=O)(=O)c2ccccc2)c1	37.0%	-0.7%	-5.5%	3.0%	-2.2%	3.0
Cc1ccc(NC(=O)CCS(=O)(=O)c2ccc(Br)cc2)nc1	2.7%	20µM*	11.9µM*	8.3%	7.9%	-26.9
COC(=O)c1ccccc1NC(=O)CSc1nc(N)cc(=O)[nH]1	?	?	4.3%	56.2µM*	50.1µM*	?

Screening results (PubChem BioAssay)
